# Test results as given in the supplement of paper PMC10338343.
# ± gives the standard deviation.
# System: MILI (PIWIL2) piRISC loaded with piRNA #1 (26 nt)
# Assay: pre-steady-state target cleavage rate (min^-1); guide: piRNA #1 5'p-UGAGGUAGUAGGUUGUAUAGUAUCCA; MIWI and MILI are mouse PIWI proteins and EfPiwi is from a freshwater sponge; tags in brackets are library labels; higher = faster piRNA-guided slicing of the target
# Conditions: auxiliary factor: 500 nM mouse GTSF1
# Protocol: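 Cleave-'n-Seq: a library of target RNAs (target site embedded in constant flanks, ACAGCATTCCGCGTTAGTGATATCCG... 5' flank; DNA-blocked outside the site) at 0.1 nM was incubated with 1 nM active mouse MILI or MIWI piRISC (synthetic 5'-monophosphorylated piRNA guide) with or without 500 nM mouse GTSF1 at 33 °C for 1 min to 16 h. Uncleaved targets were sequenced and normalised to non-target controls, and the pooled three trials were fitted to a burst-and-steady-state model to give the pre-steady-state cleavage rate (min^-1; k3 is constrained to at most 1e-4). Sequence is the target site only; target names encode pairing extent (gX:gY) and contiguous / 1-mismatch / 2-mismatch / bulge geometry. Fits with R² ≤ 0 are excluded.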
row,Sequence,pre-steady-state target cleavage rate
1,GGAGAGGAUAGUAUACAACCUACAACCUCA,0.037 ± 0.0093
2,GGAGACCUAUGUAUACAACCUACUCCCUCA,0.0316 ± 0.0063
3,GGAGUGGAUUACUAUACAACCUACUACCUCA,0.154 ± 0.0078
4,GGAGACCUAACUAUACAACCUACUACCCUCA,0.185 ± 0.034
5,GGAGACCUAUGAUUAGCAACCUACUACCUCA,0.00597 ± 0.0035
6,GGAGAGGAUACUAUACAAUCUACUACCUCA,0.129 ± 0.0097
7,GGAGACCAUACUAUACUACCUACUACCUCA,0.158 ± 0.017
8,GGAGUGGAUACUAUUCAACCUUCUACCUCA,0.00907 ± 0.0019
9,GGAGACCUAUGAAAACAACCUACUAGCUCA,0.00432 ± 0.0025
10,GGAGACCUAUCUAUACAACCUACUUCCACA,0.0447 ± 0.011
11,GGAGACGAUACUAUACAACCUAUUACCUCA,0.219 ± 0.021
12,GGAGACCUUUCUAUACAACCUUCUACCUCA,0.00706 ± 0.003
13,GGAGACCUAUGAUAACAAGCUACUACCUCA,0.0133 ± 0.0028
14,GGAGACGAUACUAUACAACCUACUACCCUCA,0.176 ± 0.021
15,GGAGACCAUACUUUACAACGUACUACCUCA,0.0198 ± 0.0034
16,GGAGACCUUACUAUCACAACCUACUACCUCA,0.143 ± 0.016
17,GGAGAGGAUACUAAACAACCUACUUCCUCA,0.0102 ± 0.0039
18,GGAGACGAUACUAUGACAACCUACUACCUCA,0.186 ± 0.017
19,GGAGACCUAUGUACACAACCUACUACCUCA,0.0498 ± 0.0086
20,GGAGACGAUACUAUUCAACCUACUUCCUCA,0.0306 ± 0.0097

row,Sequence,pre-steady-state target cleavage rate
1,GGAGACGAUACGAUACAACCUACUACCUCA,0.193 ± 0.018
2,GGAGACCUAUCUAUACAUCCAACUACCUCA,0.00941 ± 0.0034
3,GGAGACCAUACUAUACUUCCUACUACCUCA,0.226 ± 0.021
4,GGAGACGAUACUAUACAACCUACUACCUCA [g2:g24:cont:t1A],0.21 ± 0.018
5,GGAGUGGAUACUAUUCAUCCUACUACCUCA,0.265 ± 0.016
6,GGAGUGGAUACUAAACAACCUACAACCUCA,0.0728 ± 0.009
7,GGAGACCUAACUUACAACCUACUACCUCA,0.0068 ± 0.0056
8,GGAGACCUAACGUAUACAACCUACUACCUCA,0.0292 ± 0.012
9,GGAGACCUAACAAUACAACCUACUACCACA,0.0755 ± 0.019
10,GGAGACCAUACUAUACAACCUACAACCACA,0.0647 ± 0.017
11,GGAGACGAUACUAUACAACCUACUCACCUCA,0.122 ± 0.019
12,GGAGAGCAUACUAUACAACCUACUACCACA,0.158 ± 0.018
13,GGAGACCGUACUAUACAACCUACUACCUCA,0.157 ± 0.021
14,GGAGAGGAUACUAUACUACCUACUAGCUCA,0.0852 ± 0.013
15,GGAGUGGUUACUAUACAACCUACUACGUCA,0.0604 ± 0.011
16,GGAGACGAUCCUAUACAACCUACUACCUCA,0.174 ± 0.025
17,GGAGACCUAUGAUAUGUUGCUACUACCUCCA,< 0.0001
18,GGAGUGGAUACCAUACAACCUACUACCUCA,0.231 ± 0.02
19,GGAGACCUAUCAUAACAACCUACUACCUCA,0.0143 ± 0.0053
20,GGAGACCUAUGUAUACAACCUAUUACCUCA,0.0697 ± 0.0079
